Results as given in PubChem BioAssay (NCI).
Compounds without any hit were thinned out: in the full panel of roughly 83,000, 20% have a hit.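 For each line, cells grew in 96-well plates with the test compound present at a single concentration for 48 hours.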 Values without a mark were called inactive. The source made the active and inactive calls. Rule for the calls: active = growth percent below 10; inactive = the rest.

System: MDA-MB-468 breast
Assay: NCI-60 one-dose screen, 48 h (100 = growth as untreated, 0 = no growth, -100 = all killed)
Conditions: 10 µM unless noted

Row | Compound | growth
1 | O=C1C=CC2(O)OC(c3ccccc3)CC(=O)C2=C1O (stereo not given) | 70.7%
2 | CCCCc1ccc(N=Nc2ccc(OCC[N+](C)(C)C)cc2)cc1 | 4.13% (active)
3 | CCC(C)[C@@H]1NC(=O)[C@@H]2CCCN2C(=O)[C@H](Cc2ccccc2)NC(=O)[C@@H]2CCCN2C(=O)[C@H](Cc2ccccc2)NC(=O)[C@@H]2CCCN2C(=O)[C@H](Cc2ccccc2)NC1=O (stereo not given in full) | 116%
4 | O=C(N=Nc1c(O)[nH]c2ccccc12)Nc1ccc(Cl)cc1 | 81.7%
5 | Cc1ccc(Cn2c(O)c(N=NC(=O)c3ccc(S(N)(=O)=O)cc3)c3ccccc32)cc1 | 100%
6 | COc1ccc2c(c1)N(CCO)C1=C(C(=O)OC1)C2c1cccc(Br)c1 (stereo not given) | 12.9%
7 | C=C1C(=O)O[C@H]2[C@H]1CC/C(COC(=O)NCc1cc[nH]c1)=C\CC[C@@]1(C)O[C@@H]21 | 16.8%
8 | O=C(Nc1ccc(N=Cc2ccccc2O)cc1)NC1C=c2ccccc2=CC1 (stereo not given) | 87.1%
9 | CN(C)CCCCC(C(=O)CBr)(c1ccccc1)c1ccccc1 | -53.1% (active)
10 | CCc1cc2c(cc1Cl)nc1c(=O)[nH]c(=O)nc-1n2CCOCC(C)C | 43.8%
11 | COc1cccc(OC)c1-c1nnn(C)c1C(=S)N1CCN(c2ccc([N+](=O)[O-])cc2Cl)CC1 | 89%
12 | COc1cc(C2C=C(c3ccc(C)cc3)Nc3nc(SC)[nH]c(=O)c32)ccc1Oc1ccnc2cc(Cl)ccc12 (stereo not given) | 75.3%
13 | COC(=O)/C=C1\S/C(=N\NS(=O)(=O)c2ccc(C)cc2)N(c2ccccc2)C1=O | 102%
14 | COC(=O)c1c2c(c[n+]([O-])c1C)C(=O)C=C(NCc1ccccc1)C2=O | -74.9% (active)
15 | Cc1cc(=O)oc2cc(OCCn3c(C)nn(-c4ccc(Cl)cc4)c3=O)ccc12 | 16.1%
16 | Nc1cc(-c2ccc(Cl)cc2)nn1-c1nc2ccccc2nc1Cc1ccccc1 | 75.7%
17 | N=C(N)c1ccc(-c2ccc(-c3cc(Cl)cc(Cl)c3)s2)cc1 | -77.6% (active)
18 | CC(=O)[C@@H]1CC[C@]2(C(=O)n3ccnc3)CC[C@]3(C)[C@H](CC[C@@H]4[C@@]5(C)Cc6c([nH]c7ccccc67)C(C)(C)[C@@H]5CC[C@]43C)[C@@H]12 | 90.8%
19 | CCOC(=O)c1cc(/C(=N\O)c2cc(OC)c(OC)c(OC)c2)n2cc(C)cc(C)c12 | 15.8%
20 | COc1ccc2c3c(c4ccccc4cc13)C(=O)N(CCN(C)CCN)C2=O | -76.5% (active)

Row | Compound | growth
21 | ClC1=NC(Cl)C(Cl)=N/C1=N\c1ncn[nH]1 (stereo not given) | -61.6% (active)
22 | CCN1C(=O)N(CC)C2C1NN=C1SC(c3ccccc3)=CC(=O)N12 (stereo not given) | 5.17% (active)
23 | Nc1nnc2cc(F)ccc2n1 | 122%
24 | COc1ccc(Nc2ncnc3c2c(SC)nn3-c2ccccc2)cc1 | 69.2%
25 | Cc1nc2c(=O)[nH]c(SCC(=O)Nc3cccc(F)c3)nc2[nH]c1=O | 98.9%
26 | CCCCc1ccc(C(N)=O)nc1 | 85%
27 | COc1ccc(-c2nnc(SCc3ccc(O)c4ncccc34)o2)cc1 | 51.2%
28 | COc1ccc(/C=C2\N=C(c3ccccc3)N(C(=O)c3ccccc3O)NC2=O)cc1 | 106%
29 | COc1ccc2c(c1)c(CC(=O)NCCOCCOCC(=O)Nc1ccc(OC)c(C(N)=O)c1O)c(C)n2C(=O)c1ccc(Cl)cc1 | 88.6%
30 | O=S(=O)(/N=C1C=C/C(=N\S(=O)(=O)c2ccccc2)c2ccccc2\1)c1ccccc1 | 79.3%
31 | N#C/C(=C\c1ccc(-c2ccc(Br)cc2)o1)c1nc(-c2ccco2)cs1 | -26.8% (active)
32 | COc1ccc(-c2c[nH]c(C(=O)O)c2-c2cc(OC)c3c(c2OC)OCO3)cc1 | 103%
33 | C=C(C)[C@@H]1CC[C@]2(C(=O)NCCCCCN(CCC#N)CCC#N)CC[C@]3(C)[C@H](CC[C@@H]4[C@@]5(C)CCC(=O)C(C)(C)[C@@H]5CC[C@]43C)[C@@H]12 | 103%
34 | O=C(c1cc2ccccc2o1)c1nn(-c2ccccc2)/c(=N/N=Cc2cn(-c3ccccc3)nc2-c2cc3ccccc3oc2=O)s1 | 105%
35 | Nc1ccc2c(c1)c(N)nn2C(=O)Nc1ccc(Cc2ccccc2)cc1 | 98.4%
36 | Cc1cc2c3c(cccc3c1)C(=O)c1ccccc1-2 | 63.7%
37 | COc1cccc(-c2nc3sccn3c2-c2ccnc(NCCN3CCCNS3(=O)=O)n2)c1 | 102%
38 | COC(=O)C1(NC(=O)CNC(=O)OCc2ccccc2)CCCC1 | 96.1%
39 | O=C(CSc1nnc(-c2ccc(Cl)cc2)o1)Nc1ccc(C(=O)/C=C/c2ccccc2)cc1 | 98.7%
40 | Nc1nc2ncc(CCNc3ccc(C(=O)NC(CCC(=O)O)C(=O)O)cc3)nc2c(=O)[nH]1 (stereo not given) | 96.7%
